# This is part of a sample that, as a whole, favours compounds with a hit. Of some 79,000 tested, about 15% had one in any assay. A number with no mark means an inactive call. Active and inactive are the calls of the source. Rule as the data show it: active = growth inhibition above about 70%; inactive = the rest.
# Experiments:
# [1] = NCI Yeast Anticancer Drug Screen. Data for the rad52 strain (AID 147);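 also: 0% = growth of vehicle-treated control cultures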; conditions: S. cerevisiae rad52 mutant growth inhibition, active compounds read high
# Outline: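 Screen used a yeast mutant impaired in DNA repair. After compound exposure, growth was measured. Values reflect inhibition compared with vehicle-treated cells.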
# [2] = NCI Yeast Anticancer Drug Screen. Data for the wt1 strain (AID 149);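 also: 0% = growth of vehicle-treated wt1 cultures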; conditions: S. cerevisiae wt1 strain (SPY 50644) growth inhibition, active compounds read high
# Outline: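 wt1 strain grown with compound or vehicle; inhibition taken from the growth difference.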
# [3] = NCI Yeast Anticancer Drug Screen. Data for the rad50EPP+ strain (AID 151);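 also: 0% = growth of vehicle-treated control cultures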; conditions: S. cerevisiae rad50 mutant strain, active compounds read high
# Outline: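 Exposing the rad50EPP+ strain to each compound, growth was compared with vehicle-only cultures to give inhibition.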
# [4] = NCI Yeast Anticancer Drug Screen. Data for the mgt1 strain (AID 153); conditions: S. cerevisiae mgt1 mutant growth inhibition, active compounds read high
# Outline: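 Genetically defined yeast (mgt1) treated with compound; inhibition of growth expressed against vehicle-treated controls.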
# [5] = NCI Yeast Anticancer Drug Screen. Data for the rad50 strain (AID 155);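 also: 0% = growth of vehicle-only cultures of the same strain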; conditions: S. cerevisiae rad50 strain growth inhibition, active compounds read high
# Outline: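 DNA repair mutant yeast, compound exposure, growth read-out; inhibition is taken relative to vehicle.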
# [6] = NCI Yeast Anticancer Drug Screen. Data for the mec2-1 strain (AID 157); conditions: S. cerevisiae mec2-1 strain, active compounds read high
# Outline: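 Readout is yeast growth inhibition, normalised to vehicle-treated controls, in the mec2-1 strain exposed to compound.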
# [7] = NCI Yeast Anticancer Drug Screen. Data for the rad14 strain (AID 159);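 also: 0% = growth of vehicle-treated control cultures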; conditions: S. cerevisiae rad14 strain growth inhibition, active compounds read high
# Outline: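 DNA repair-defective yeast, compound-exposed; % growth inhibition derived by comparison with vehicle-treated controls.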
# [8] = NCI Yeast Anticancer Drug Screen. Data for the sgs1 mgt1 strain (AID 161);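 also: 0% = growth of cultures given vehicle only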; conditions: S. cerevisiae sgs1 mgt1 strain, active compounds read high
# Outline: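 Growth of a repair-deficient yeast mutant was monitored after compound treatment and expressed as inhibition relative to vehicle-treated cultures.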
# [9] = NCI Yeast Anticancer Drug Screen. Data for the CLN2oe strain (AID 163);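 also: 0% = growth of vehicle-only control cultures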; conditions: S. cerevisiae CLN2oe strain, active compounds read high
# Outline: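 Values reflect how much compound exposure reduced yeast growth, referenced to vehicle-exposed cells. Assay organism is a strain with a defined genetic change affecting cell-cycle control.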
# [10] = NCI Yeast Anticancer Drug Screen. Data for the cln2 rad14 strain (AID 165);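 also: 0% = growth equal to vehicle treated cultures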; conditions: S. cerevisiae cln2 rad14 strain, active compounds read high
# Outline: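 Relative to vehicle controls, growth inhibition of compound-treated cln2 rad14 yeast was recorded.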
# [11] = NCI Yeast Anticancer Drug Screen. Data for the bub3 strain (AID 167); conditions: S. cerevisiae bub3 mutant strain, active compounds read high
# Outline: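 In this screen, a yeast mutant lacking normal mitotic checkpoint function is challenged with compound. Relative growth versus vehicle gives the inhibition value.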
# [12] = NCI Yeast Anticancer Drug Screen. Data for the wt2 strain (AID 169);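 also: 0% = growth of vehicle-treated yeast cultures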; conditions: S. cerevisiae wt2 strain growth inhibition, active compounds read high
# Outline: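 Values express reduction in yeast growth under compound treatment, referenced to vehicle-treated cells.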
# [13] = NCI Yeast Anticancer Drug Screen. Data for the mlh1 strain (AID 171);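 also: 0% = growth of vehicle-treated control cultures of the same strain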; conditions: S. cerevisiae mlh1 strain growth inhibition, active compounds read high
# Outline: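 Steps: expose the defined-mutant yeast strain to compound; expose a parallel culture to vehicle; measure growth; express compound effect as inhibition relative to the vehicle culture.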
# [14] = NCI Yeast Anticancer Drug Screen. Data for the sgs1 strain (AID 173);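 also: 0% = growth of vehicle-only control cultures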; conditions: S. cerevisiae sgs1 mutant, active compounds read high
# Outline: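 Treat defined-mutant yeast with compound; measure growth; calculate inhibition relative to vehicle-treated cells.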
# [15] = NCI Yeast Anticancer Drug Screen. Data for the mlh1 rad18 strain (AID 175); conditions: S. cerevisiae mlh1 rad18 strain growth inhibition, active compounds read high
# Outline: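 Test agents were incubated with a yeast strain of defined genotype (DNA damage repair defect). Inhibition of growth was derived by comparison with vehicle-exposed cultures.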
# [16] = NCI Yeast Anticancer Drug Screen. Data for the rad18 strain (AID 177); conditions: S. cerevisiae rad18 mutant growth inhibition, active compounds read high
# Outline: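 A genetically defined yeast mutant impaired in DNA damage repair was treated with test compounds, then its growth was measured against cultures receiving vehicle alone.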
# [17] = at 5.0 µM (retest, dose inferred, filed as 0.5)
# [18] = at 50.0 µM (retest, dose inferred, filed as 5.0)
structure (smiles),measurement,setting,value
S=c1[nH]c2cc3ccccc3cc2[nH]1,growth inhibition,[1]; at 1.2 µM,-42%
same,growth inhibition,[1]; at 3.7 µM,-46%
same,growth inhibition,[1]; at 11.0 µM,-37%
same,growth inhibition,[1]; at 33.0 µM,-31%
same,growth inhibition,[1]; at 100.0 µM,-19%
same,growth inhibition,[2]; at 1.2 µM,-24%
same,growth inhibition,[2]; at 3.7 µM,-6%
same,growth inhibition,[2]; at 11.0 µM,6%
same,growth inhibition,[2]; at 33.0 µM,3%
same,growth inhibition,[2]; at 100.0 µM,2%
same,growth inhibition,[3]; at 1.2 µM,-12%
same,growth inhibition,[3]; at 3.7 µM,3%
same,growth inhibition,[3]; at 11.0 µM,-4%
same,growth inhibition,[3]; at 33.0 µM,14%
same,growth inhibition,[3]; at 100.0 µM,38%
same,growth inhibition,[4]; at 1.2 µM,-36%
same,growth inhibition,[4]; at 3.7 µM,-7%
same,growth inhibition,[4]; at 11.0 µM,-15%
same,growth inhibition,[4]; at 33.0 µM,6%
same,growth inhibition,[4]; at 100.0 µM,16%
same,growth inhibition,[5]; at 1.2 µM,-25%
same,growth inhibition,[5]; at 3.7 µM,-25%
same,growth inhibition,[5]; [17],5%
same,growth inhibition,[5]; at 11.0 µM,-11%
same,growth inhibition,[5]; at 33.0 µM,3%
same,growth inhibition,[5]; [18],86% (active)
same,growth inhibition,[5]; at 50.0 µM,71.2% (active)
same,growth inhibition,[5]; at 100.0 µM,17%
same,growth inhibition,[6]; at 1.2 µM,-25%
same,growth inhibition,[6]; at 3.7 µM,-13%
same,growth inhibition,[6]; [17],-3%
same,growth inhibition,[6]; at 11.0 µM,-8%
same,growth inhibition,[6]; at 33.0 µM,1%
same,growth inhibition,[6]; [18],17%
same,growth inhibition,[6]; at 50.0 µM,45.6%
same,growth inhibition,[6]; at 100.0 µM,24%
same,growth inhibition,[7]; at 1.2 µM,-14%
same,growth inhibition,[7]; at 3.7 µM,-11%
same,growth inhibition,[7]; at 11.0 µM,-7%
same,growth inhibition,[7]; at 33.0 µM,-10%
same,growth inhibition,[7]; at 100.0 µM,1%
same,growth inhibition,[8]; [17],-5%
same,growth inhibition,[8]; [18],15%
same,growth inhibition,[8]; at 50.0 µM,68.8%
same,growth inhibition,[9]; at 1.2 µM,-13%
same,growth inhibition,[9]; at 3.7 µM,-18%
same,growth inhibition,[9]; at 11.0 µM,-3%
same,growth inhibition,[9]; at 33.0 µM,-7%
same,growth inhibition,[9]; at 100.0 µM,18%
same,growth inhibition,[10]; [17],34%
same,growth inhibition,[10]; [18],57%
same,growth inhibition,[10]; at 50.0 µM,43.6%
same,growth inhibition,[11]; at 1.2 µM,-7%
same,growth inhibition,[11]; at 3.7 µM,15%
same,growth inhibition,[11]; [17],-4%
same,growth inhibition,[11]; at 11.0 µM,-9%
same,growth inhibition,[11]; at 33.0 µM,7%
same,growth inhibition,[11]; [18],83% (active)
same,growth inhibition,[11]; at 50.0 µM,68.9%
same,growth inhibition,[11]; at 100.0 µM,40%
same,growth inhibition,[12]; at 1.2 µM,-55%
same,growth inhibition,[12]; at 3.7 µM,-50%
same,growth inhibition,[12]; at 11.0 µM,-46%
same,growth inhibition,[12]; at 33.0 µM,-19%
same,growth inhibition,[12]; at 100.0 µM,-3%
same,growth inhibition,[13]; at 1.2 µM,-13%
same,growth inhibition,[13]; at 3.7 µM,-7%
same,growth inhibition,[13]; at 11.0 µM,-4%
same,growth inhibition,[13]; at 33.0 µM,14%
same,growth inhibition,[13]; at 100.0 µM,34%
same,growth inhibition,[14]; at 1.2 µM,-27%
same,growth inhibition,[14]; at 3.7 µM,-8%
same,growth inhibition,[14]; at 11.0 µM,-4%
same,growth inhibition,[14]; at 33.0 µM,20%
same,growth inhibition,[14]; at 100.0 µM,25%
same,growth inhibition,[15]; [17],9%
same,growth inhibition,[15]; [18],78% (active)
same,growth inhibition,[15]; at 50.0 µM,67.6%
same,growth inhibition,[16]; at 1.2 µM,-9%
same,growth inhibition,[16]; at 3.7 µM,2%
same,growth inhibition,[16]; at 11.0 µM,11%
same,growth inhibition,[16]; at 33.0 µM,18%
same,growth inhibition,[16]; at 100.0 µM,17%

# From PubChem BioAssay (NCI)
